Most compounds without a hit are left out; they make up all but 4.1% or so of the library.
EBV LMP1 NFkB: inhibitors of Epstein-Barr LMP1-induced NF-kappaB reporter | LMP1-induced NF-kappaB luciferase reporter cells, luminescence | inhibition, % at 12.5 µM | 0.69% of 350,000 active | AID 504558; in the data active means inhibition above about 41%; inconclusive means no clear call, values can overlap the other calls;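 further: 0% = neutral control wells and 100% = reference inhibitor control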
TROY signal inh: blocks TROY-dependent signaling in reporter cells; Q293 LMP1-TROYcd NF-kB luciferase reporter, 4 h; AID 1347056; inhibition, % at 10 µM; 0.98% of 360,000 active;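 active means compounds whose plate-normalised and pattern-corrected inhibition of the luciferase reporter signal at the single screening dose is 50% or more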
TWEAK Fn14 block: inhibitors of TWEAK-Fn14 interaction signaling; TWEAK-stimulated Fn14 reporter cells, luciferase luminescence, 8 h; inhibition, % at 10 µM; 2% of 360,000 active; AID 1159606; in the data active means inhibition above about 50%
Peg3 promoter: Peg3 promoter activity inhibition. HeLa PEG-Prom luciferase reporter, luminescence, overnight. inhibition, % at 20 µM. 1.7% of 360,000 active. AID 588405;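 active means inhibition of at least 50% at 20 µM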
TRPM1 prom inh: reduces MITF-dependent TRPM1 promoter luciferase signal; inhibition, % at 12.5 µM; SK-MEL-5 TRPM1 promoter luciferase, 24 h; 0.83% of 330,000 active;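 active means mean inhibition across replicates of 60% or more, whatever share of single replicates reaches that level; inconclusive means some that reach 60%, reason not given; inactive means mean inhibition across replicates below 60%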
Shn3 3UTR inh: Schnurri-3 reporter inhibition in Clone20 osteoblasts; AID 588674; inhibition, % at 12.5 µM; Clone20 osteoblast Shn3 3'UTR firefly luciferase, 24 h; 0.52% of 360,000 active;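 active means mean inhibition of at least 75% with every replicate also reaching 75%; inconclusive means mean inhibition at least 75% but some replicate below; inactive means mean inhibition below 75%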;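 further: 0% = median of neutral control wells and 100% = pilot-screen positive control compound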
* marks the source's active call; other numbers are inactive results; ? = inconclusive; · = no result given.

SMILES	EBV LMP1 NFkB	TROY signal inh	TWEAK Fn14 block	Peg3 promoter	TRPM1 prom inh	Shn3 3UTR inh
CN(C)CCCNC(=O)/C(=C\c1ccc(-c2ccc(Br)cc2)o1)NC(=O)c1ccccc1	-2	-21	-70	76*	96*	-3
O=C(O)c1ccc(-n2cccc2/C=C2/NC(=O)N(c3cccc(Cl)c3)C2=O)cc1	0	-11	10	11	4	10
Cc1ccc2nc(-c3ccc(NC(=S)NCC(C)(C)CN(C)C)cc3)sc2c1	-109	30	24	60*	-13	-16
CCCCNC(=O)C1c2ccccc2OCC(=O)N1CCc1c[nH]c2ccccc12 (stereo not drawn)	·	2	9	·	·	·
O=C(Nc1cccc(O)c1)c1cccc(C(=O)Nc2cccc(O)c2)c1	5	-1	19	4	7	-14
Cc1cccc(C)c1NC(=O)CN(C)CC(=O)Nc1ccccc1Oc1ccccc1	63*	1	52*	13	-2	0
CCCN(c1ccccc1F)S(=O)(=O)c1c[nH]c(C(=O)OC)c1	1	-9	5	-1	8	2
COc1ccc(CC(C(=O)Nc2cccc(F)c2)c2nn[nH]n2)c(OC)c1 (stereo not drawn)	-14	65*	51*	3	0	-4
COc1ccc(C#Cc2ccc3c(=O)c4ccccc4n(C)c3c2)cc1	-16	·	·	·	-19	·
COC(=O)Cc1ccc(NC(=S)N2CCN(c3cc(Cl)ccc3C)CC2)cc1	18	36	56*	-2	12	70
CC(C)(C)CNC(=O)C1(C)CCN1C(=O)Cc1ccc(-c2ccccc2)cc1 (stereo not drawn)	·	6	67*	18	·	6
CCN(CC)S(=O)(=O)c1cccc(C(=O)OCC(=O)NCc2ccccc2OC)c1	-5	-9	-7	1	9	-16
CCOc1ccc(CNC(=O)C2CCN(c3nnc(C)c4c(C)n(-c5ccc(C)cc5)nc34)CC2)cc1	-6	4	-31	101*	95*	61
Cn1cnc([N+](=O)[O-])c1S(=O)(=O)Oc1cccc2ccccc12	1	74*	67*	105*	93*	97*
COc1ccc(CC(N)c2csc(NC(=O)Nc3ccccc3Cc3ccccc3)n2)cc1 (stereo not drawn)	·	-5	-16	104*	·	48
CN(C)C(=O)C#Cc1ccccc1	-9	-21	-6	7	-3	3
Cc1cccc(NC(=O)NC(C)CCc2ccccc2)c1 (stereo not drawn)	-16	-26	-14	-59	-2	14
O=C(Cn1cc(C(F)(F)F)cc(Cl)c1=O)Nc1cccc(S(=O)(=O)N2CCCCC2)c1	-3	-15	-14	6	6	15
Cc1nn(-c2ccccc2)c(C)c1/C=N/n1c(-c2ccncc2)n[nH]c1=S	4	1	-29	22	-23	13
CC(CCc1ccccn1)(CCc1ccccn1)C(=O)c1ccccc1	-13	-20	19	4	20	0
Cc1ccccc1Nc1nnc(SCC(=O)NCC2CCCO2)s1 (stereo not drawn)	-3	4	8	3	-2	-10
COc1cccc(CN2CC(C(=O)NCCSc3nnnn3C)CCC2=O)c1 (stereo not drawn)	5	7	-3	6	-3	-4
O=C1C(=O)c2ccccc2C(O)=C1CCCCl	0	-4	5	40	78*	14
CCOc1ccc(N(CC(=O)NC2CCCC2)S(=O)(=O)c2c(C)[nH]c(=O)[nH]c2=O)cc1	-5	-11	7	72*	2	4
CNC[C@@H](CC1CCCCC1)NC[C@H](CC(C)C)NCCc1cccc(C(F)(F)F)c1	-8	12	-101	99*	100*	6
SMILES	EBV LMP1 NFkB	TROY signal inh	TWEAK Fn14 block	Peg3 promoter	TRPM1 prom inh	Shn3 3UTR inh
c1cncc(-c2nc(NCc3ccc4c(c3)OCO4)c3ccccc3n2)c1	-4	20	-6	28	-5	-20
CCc1nnc(NC(=O)CCC(=O)NC2CCCC2)s1	-1	-14	-11	6	-10	-10
COc1ccc(OCCC(=O)OCC(=O)Nc2ccc(Br)cc2)cc1	2	16	-14	-1	4	1
CC(C)(C)c1ccc(C(=O)NNc2ncccc2-n2cccc2)cc1	0	53*	8	-8	-15	-13
COc1cc(CNCCc2ccc(S(N)(=O)=O)cc2)ccc1OCc1ccc(Cl)cc1	-4	-9	-10	92*	-11	45
Cc1cc(-c2nnc(CCC(=O)NCCc3ccccc3F)o2)no1	3	2	-3	-3	-2	-1
O=C(C1CCCCC1)N1CCN=C1SCc1cccnc1	15	15	5	5	6	3
Oc1ccc(C[C@H]2CN([C@@H](Cc3ccc(O)cc3)CN3CCC[C@@H]3CN3C(=S)NC[C@@H]3Cc3ccccc3)C(=S)N2CC2CCCCCC2)cc1	·	-12	61*	101*	·	-21
O=C(Nc1c(C(=O)N2CCOCC2)oc2ccccc12)c1ccccc1Cl	6	-10	-9	-3	2	-6
COc1ccc2[nH]c(=O)c(CN(Cc3cccs3)S(=O)(=O)c3c(C)ccc4nsnc34)cc2c1	26	25	61*	59*	8	75
CCN1CCN(c2ncnc3c2sc(=S)n3-c2ccccc2)CC1	8	-19	-6	-2	-7	22
Nc1ccn(C2CSC(CO)O2)c(=O)n1 (stereo not drawn)	·	-6	5	·	·	·
CCC(=O)c1ccc(OCC(=O)OCC(=O)N2CCCc3ccccc32)cc1	-4	1	-2	4	6	0
CCOc1ccc(-c2c(C(=O)N/N=C/c3cccc(Br)c3)nnn2-c2nonc2N)cc1	-5	8	-42	56*	3	13
C#CC[N+](C)(C)CCCCCCCCCCCC	18	29	19	87*	72*	77
CCCCOc1ccc(CSC(CC(=O)O)C(=O)O)cc1 (stereo not drawn)	1	·	70*	-1	2	5
CC(/C=C1\SC(=O)N(CCCC(=O)O)C1=O)=C\c1ccccc1	72*	87*	104*	80*	85*	?
COc1ccc(COC[B-](F)(F)F)cc1	1	8	-14	-13	·	-5
CN1CCN(c2nc(-c3ccc(C(C)(C)C)cc3)nc3ccccc23)CC1	-2	78*	85*	-66	-24	7
COc1cccc(C(=O)Nc2ccc(NC(=O)C3CCCCC3)nc2)c1	-8	-5	17	-18	-7	2

Source: PubChem BioAssay (several laboratories)
